Activity calls are given as the source filed them. The rule behind the calls is not given here.
assay: C difficile toxins, biochemical counterscreen, UDPG substrate absence, confirmatory dose response (AID 720650); settings: series mostly up to 19.5 µM; activity change, negative = inhibition: at the top concentration

Row | SMILES | activity change, negative = inhibition | AC50
1 | COc1ccc(C2=NS(=O)(=O)N(C)C(C(=O)NCc3ccc4c(c3)OCO4)=C2)cc1 | 0.057% (inactive) | 
2 | CC1(C)Cc2nc(Cl)c(C#N)cc2CO1 |  | > 39 µM (inactive)
3 | CC(Sc1nccn1C)C(=O)c1c(N)n(C)c(=O)n(C)c1=O (centres undefined) | 13% (inactive) | 
4 | CCOC(=O)[C@@H]1[C@H]2COc3ccc(Br)cc3[C@@H]2N2C(=O)N(c3cccc(F)c3)C(=O)[C@]12C | -11.4% (inactive) | 
5 | Cc1ccc(S(=O)(=O)/N=C(/Nc2cccc(O)c2)c2ccccc2)cc1 | -15.3% (inactive) | 
6 | COc1ccccc1-n1c(CCC(=O)O)ccc1-c1ccccc1 | -1.98% (inactive) | 
7 | Cc1cccc(N/N=C/c2ccncc2)c1 |  | 1.1 µM (active)
8 | S=c1nc(-c2cccc(Cl)c2)[nH][nH]1 |  | 3.82 µM (active)
9 | CCC(=O)c1cn(CC(=O)Nc2cccc(C)c2C)c2ccccc12 | -3.61% (inactive) | 
10 | Oc1ccc2ccc3[nH]cnc3c2c1 |  | 18.5 µM (active)
11 | COc1ccccc1C=C1SC(=S)NC1=O | -7.14% (inactive) | 
12 | CS(=O)(=O)Nc1cccc(C2=NN(C(=O)c3ccccc3)C(c3cccs3)C2)c1 (centres undefined) | -13.6% (inactive) | 
13 | Cc1ccc(CSc2nc3nc(C)cc(C)c3c(=O)[nH]2)cc1 | -3.21% (inactive) | 
14 | COc1ccc(Br)cc1C(=O)Nc1ccc(O)cc1 |  | 9.64 µM (active)
15 | O=S(=O)(c1ccccc1)N1CCN(Cc2nnc(-c3ccccc3)o2)CC1 | -4.82% (inactive) | 
16 | S=c1nc(-c2ccc(Cl)cc2)[nH][nH]1 |  | 3.22 µM (active)
17 | CC(=O)Nc1ccc(NC(=O)CN2CCN(c3ccccn3)CC2)cc1 | -8.5% (inactive) | 
18 | Cc1cc(N/N=C/c2ccc(O)cc2)c2cccc(C)c2n1 |  | 16.3 µM (active)
19 | COc1ccc(C2=NS(=O)(=O)N(C)C(C(=O)NC(C)c3ccccc3)=C2)cc1 (centres undefined) | -15.3% (inactive) | 
20 | Cc1nc2ccccn2c1-c1ccnn1S(=O)(=O)c1ccc(F)cc1 | -14.9% (inactive) | 

Row | SMILES | activity change, negative = inhibition | AC50
21 | O=C(C[C@H]1C[C@H]2c3cc(NC(=O)c4ccc5c(c4)OCO5)ccc3O[C@H]2[C@@H](CO)O1)NCc1cccc(F)c1 | -0.529% (inactive) | 
22 | CCc1cc(-c2n[nH]c(C)c2-c2nc(C)cs2)c(O)cc1OC |  | > 39 µM (inactive)
23 | Cc1ccc(C(=O)NC(=S)NNC(=O)CC#N)cc1 |  | 5.73 µM (active)
24 | CNC(=O)N(O)C1N(/N=C/c2cccs2)C(=S)SC1(C)C (centres undefined) |  | > 39 µM (inactive)
25 | Cc1ccc(S(=O)(=O)N2CCOCC2)cc1C(=O)NCCCN1CCCC1=O | -7.95% (inactive) | 
26 | COc1cc(C=NNC(=O)c2ccccc2-n2cccc2)ccc1O | 2.55% (inactive) | 
27 | Cc1nn2cc(-c3cccc(Cl)c3)cnc2c1Br | -5.76% (inactive) | 
28 | O=C(O)C1C(=O)NCC1c1ccccc1 (centres undefined) | -10.6% (inactive) | 
29 | O=C(/C=C/c1ccccc1)Nc1cccnc1Cl |  | > 39 µM (inactive)
30 | O=C(CSc1nnc(-c2ccncc2)o1)N1CCCCCC1 | -6.56% (inactive) | 
31 | COc1ccc(/C=C/c2onc(C)c2S(=O)(=O)N2CCC(C(=O)N3CCC(C)CC3)CC2)cc1 | -5.37% (inactive) | 
32 | Cc1ccc(C)c2nc(Cl)c(C3NC(=O)c4ccccc4N3)cc12 (centres undefined) | -4.37% (inactive) | 
33 | O=C(NNc1nc2c(F)cc(F)cc2s1)C1COc2ccccc2O1 (centres undefined) |  | 0.699 µM (active)
34 | CC(C)(C)N1C(=O)c2ccc(C(=O)Nc3ccc(O)cc3)cc2C1=O |  | 8.25 µM (active)
35 | Nc1ccc(OCCCc2c(N)nc(N)nc2N)cc1 |  | 20.1 µM (active)
36 | CC(=O)Oc1ccc2nc(/C=C/c3ccccc3)oc(=O)c2c1 | -12% (inactive) | 
37 | O=C(CC(c1ccccc1)c1ccccc1)Nc1ccc(O)cc1 |  | 13.4 µM (active)
38 | COc1ccc2nc(NNC(=O)C3COc4ccccc4O3)sc2c1 (centres undefined) |  | < 0.16 µM (active)
39 | C[C@H](CO)N1C[C@H](C)[C@@H](CN(C)C(=O)Nc2ccc(C(F)(F)F)cc2)Oc2c(NS(=O)(=O)c3cn(C)cn3)cccc2C1=O |  | > 39 µM (inactive)
